Results taken from PubChem BioAssay (EPA / NIEHS).
Where “and” joins values, the source holds several entries; their conditions need not be identical. Equal entries are not always repeated. Inconclusive results are not listed. A structure can be active in one record and inactive in another. Calls of active or inactive are those of the source. Rule for the calls, unless noted: active = hit-call score of the fitted dose curve at least 0.9, where 1 is the maximum; inactive = score below 0.9.

How the values were obtained:
[1] = ATG_TCF_b_cat_CIS: Attagene CIS-FACTORIAL HepG2 Assay for human T-Cell-Factor with beta-catenin (TCF/b-cat) (AID 2282965); settings: HepG2 TCF/beta-catenin cis-reporter transcription, actives raise or lower the signal
How it was run: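 HepG2 cells transiently transfected with cis-promoter-driven multiplexed reporter units; reporter mRNA measured 24 h after dosing by RT-PCR, FAM labelling, HpaI digestion and capillary electrophoresis. Bidirectional fitting relative to DMSO baseline.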

[2] = ATG_TAL_CIS: Attagene CIS-FACTORIAL HepG2 Assay for human TAL Basal Promoter (AID 2282966); settings: HepG2 Attagene cis-factorial TAL promoter reporter; actives raise or lower the signal;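 note: background control endpoint measuring basal TAL promoter reporter mRNA not a specific factor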
How it was run: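 Background-control endpoint: basal TAL promoter reporter transcripts in transiently transfected HepG2, measured 24 h after dosing. Read-out by RT-PCR with fluorescent primer extension and capillary electrophoresis; gain or loss of signal fitted relative to DMSO.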

[3] = ATG_TGFb_CIS: Attagene CIS-FACTORIAL HepG2 Assay for human Transforming Growth Factor (TGF) (AID 2282967); settings: HepG2 Attagene CIS TGFb reporter, mRNA transcription; actives raise or lower the signal
How it was run: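 Bidirectional fitting relative to DMSO gave the endpoint. Underlying data: reporter mRNA from HepG2 cells carrying transiently transfected cis-regulated reporter constructs, harvested 24 h after dosing and analyzed by RT-PCR and capillary electrophoresis.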

[4] = ATG_VDRE_CIS: Attagene CIS-FACTORIAL HepG2 Assay for human Vitamin D Receptor Element (VDRE) (AID 2282968); settings: HepG2 VDRE cis-reporter transcription, actives raise or lower the signal
How it was run: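 Transient MRTU transfection of HepG2, 24 h compound exposure. Readout: reporter transcripts via RT-PCR and capillary electrophoresis, fluorescence. Bidirectional fit vs DMSO.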

[5] = biological target: Nuclear receptor subfamily 1 group I member 3 (Homo sapiens) (UniProt Q14994); assay: ATG_CAR_TRANS: Attagene TRANS-FACTORIAL HepG2 Assay for human Constitutive Androstane Receptor (CAR) (AID 2282969; active = hit-call score of the fitted dose curve at least 0.9, where 1 is the maximum;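 note: activators raise reporter mRNA above DMSO so AC50 marks induction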); settings: HepG2 Attagene TRANS-FACTORIAL CAR reporter
Chain of Nuclear receptor subfamily 1 group I member 3 (Homo sapiens) (Q14994 whole entry, looked up, the tested form may be a part): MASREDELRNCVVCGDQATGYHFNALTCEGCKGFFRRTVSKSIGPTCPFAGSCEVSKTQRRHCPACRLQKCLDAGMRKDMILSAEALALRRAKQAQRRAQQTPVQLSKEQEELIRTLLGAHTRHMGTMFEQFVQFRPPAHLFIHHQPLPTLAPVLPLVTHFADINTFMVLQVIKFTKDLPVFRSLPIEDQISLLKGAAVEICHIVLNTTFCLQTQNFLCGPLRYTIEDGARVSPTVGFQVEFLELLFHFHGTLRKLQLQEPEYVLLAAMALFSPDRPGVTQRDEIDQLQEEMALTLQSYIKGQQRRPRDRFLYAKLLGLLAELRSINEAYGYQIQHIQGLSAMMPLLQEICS
How it was run: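 Transiently transfected HepG2, multiplex TRANS reporters (CAR-Gal4 chimera driving GAL4-UAS reporter). 24 h dosing. Readout: reporter transcript by RT-PCR + capillary electrophoresis, fluorescence intensity; positive direction vs DMSO.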

[6] = biological target: Estrogen receptor (Homo sapiens) (UniProt P03372); assay: ATG_ERa_TRANS: Attagene TRANS-FACTORIAL HepG2 Assay for human Estrogen Receptor alpha (ERa) (AID 2282970; active = hit-call score of the fitted dose curve at least 0.9, where 1 is the maximum); settings: HepG2 Attagene TRANS ERa GAL4 reporter, mRNA
Chain of Estrogen receptor (Homo sapiens) (P03372 whole entry, looked up, the tested form may be a part): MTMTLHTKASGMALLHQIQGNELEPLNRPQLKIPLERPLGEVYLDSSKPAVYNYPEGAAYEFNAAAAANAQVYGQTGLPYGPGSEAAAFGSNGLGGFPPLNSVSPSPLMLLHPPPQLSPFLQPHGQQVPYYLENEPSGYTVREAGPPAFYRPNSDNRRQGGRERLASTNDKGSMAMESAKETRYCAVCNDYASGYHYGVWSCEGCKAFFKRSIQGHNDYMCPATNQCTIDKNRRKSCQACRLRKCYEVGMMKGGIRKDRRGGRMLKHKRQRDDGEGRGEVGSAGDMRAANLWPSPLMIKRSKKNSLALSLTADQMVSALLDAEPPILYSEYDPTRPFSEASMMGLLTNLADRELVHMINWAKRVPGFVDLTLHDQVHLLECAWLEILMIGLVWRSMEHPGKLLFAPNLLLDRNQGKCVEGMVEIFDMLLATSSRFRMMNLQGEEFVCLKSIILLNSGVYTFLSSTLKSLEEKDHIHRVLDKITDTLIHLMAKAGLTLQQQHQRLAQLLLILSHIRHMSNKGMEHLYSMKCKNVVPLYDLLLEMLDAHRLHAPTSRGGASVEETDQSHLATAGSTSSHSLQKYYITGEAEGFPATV
How it was run: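 Reporter transcripts were measured 24 h after dosing by RT-PCR with fluorescent primer extension and capillary electrophoresis. The system is transiently transfected HepG2 expressing exogenous NR-Gal4 chimeras driving GAL4-UAS reporters; DMSO is the baseline.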

[7] = biological target: Steroid hormone receptor ERR1 (Homo sapiens) (UniProt P11474); assay: ATG_ERRa_TRANS: Attagene TRANS-FACTORIAL HepG2 Assay for human Estrogen-Related Receptor alpha (ERRa) (AID 2282971; active = hit-call score of the fitted dose curve at least 0.9, where 1 is the maximum); settings: HepG2 Attagene TRANS reporter, ERRa transactivation
Chain of Steroid hormone receptor ERR1 (Homo sapiens) (P11474 whole entry, looked up, the tested form may be a part): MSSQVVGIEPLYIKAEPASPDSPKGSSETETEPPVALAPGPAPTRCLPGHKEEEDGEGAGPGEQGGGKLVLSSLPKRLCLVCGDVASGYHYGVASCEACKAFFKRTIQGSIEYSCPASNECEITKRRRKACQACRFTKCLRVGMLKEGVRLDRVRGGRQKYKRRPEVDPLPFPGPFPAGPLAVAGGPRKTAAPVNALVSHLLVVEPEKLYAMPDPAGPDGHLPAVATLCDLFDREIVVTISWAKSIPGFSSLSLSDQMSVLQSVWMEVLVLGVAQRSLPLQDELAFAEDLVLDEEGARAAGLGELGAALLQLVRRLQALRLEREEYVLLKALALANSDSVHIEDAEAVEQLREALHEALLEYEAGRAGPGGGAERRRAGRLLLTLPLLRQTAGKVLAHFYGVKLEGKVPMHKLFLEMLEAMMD
How it was run: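 Reporter transcripts from ERRa-Gal4 chimera activity measured in transiently transfected human HepG2 cells 24 hours after dosing, using RT-PCR with 6-FAM primer extension, HpaI digestion and capillary electrophoresis; DMSO is baseline.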

[8] = ATG_M_19_TRANS: Attagene TRANS-FACTORIAL HepG2 Assay for M19 Transcription Factor (Internal Marker) (AID 2282974; active = hit-call score of the fitted dose curve at least 0.9, where 1 is the maximum); settings: HepG2 Attagene TRANS-FACTORIAL M19 internal marker reporter
How it was run: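 HepG2 cells transiently transfected with multiple GAL4-UAS reporter transcription units were exposed to chemicals for 24 h. Reporter mRNA was read by RT-PCR, 6-FAM primer extension, HpaI digestion and capillary electrophoresis; gain of signal fitted relative to DMSO.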

[9] = biological target: Androgen receptor (Homo sapiens) (UniProt P10275); assay: ATG_AR_TRANS: Attagene TRANS-FACTORIAL HepG2 Assay for human Androgen Receptor (AR) (AID 2282973; active = hit-call score of the fitted dose curve at least 0.9, where 1 is the maximum); settings: HepG2 Attagene TRANS-FACTORIAL AR reporter transcription
Chain of Androgen receptor (Homo sapiens) (P10275 whole entry, looked up, the tested form may be a part): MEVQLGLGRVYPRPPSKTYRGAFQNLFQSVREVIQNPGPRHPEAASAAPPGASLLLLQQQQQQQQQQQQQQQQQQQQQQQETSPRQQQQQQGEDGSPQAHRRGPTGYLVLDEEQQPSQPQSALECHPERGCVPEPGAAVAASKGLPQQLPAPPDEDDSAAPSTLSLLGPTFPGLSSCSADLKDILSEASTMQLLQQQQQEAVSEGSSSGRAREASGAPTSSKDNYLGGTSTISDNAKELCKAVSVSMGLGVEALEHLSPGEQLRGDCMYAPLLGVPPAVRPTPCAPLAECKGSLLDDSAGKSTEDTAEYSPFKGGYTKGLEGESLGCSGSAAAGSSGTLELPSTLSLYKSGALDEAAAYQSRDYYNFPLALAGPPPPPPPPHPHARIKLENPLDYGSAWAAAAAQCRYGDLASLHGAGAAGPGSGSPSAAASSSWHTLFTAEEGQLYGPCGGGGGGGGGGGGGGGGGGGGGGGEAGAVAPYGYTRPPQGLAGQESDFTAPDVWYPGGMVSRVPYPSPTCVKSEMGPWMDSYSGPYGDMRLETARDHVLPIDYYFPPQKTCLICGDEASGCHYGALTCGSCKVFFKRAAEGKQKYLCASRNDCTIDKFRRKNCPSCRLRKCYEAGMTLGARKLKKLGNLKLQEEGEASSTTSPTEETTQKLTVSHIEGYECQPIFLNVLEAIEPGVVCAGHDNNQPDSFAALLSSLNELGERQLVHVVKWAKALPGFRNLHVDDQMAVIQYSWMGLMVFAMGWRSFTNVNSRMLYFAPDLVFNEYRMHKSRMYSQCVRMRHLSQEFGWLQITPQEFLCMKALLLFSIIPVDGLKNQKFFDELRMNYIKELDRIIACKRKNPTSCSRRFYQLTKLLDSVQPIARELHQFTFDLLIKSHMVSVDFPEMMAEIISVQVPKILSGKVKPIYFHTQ
How it was run: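 Transcriptional activity of an exogenous AR–Gal4 fusion read as GAL4-UAS reporter transcript levels in transfected human HepG2 cells after 24 h dosing. Detection via RT-PCR, 6-FAM labelling, HpaI digest and capillary electrophoresis; increase over DMSO baseline.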

[10] = biological target: X-box-binding protein 1 (Homo sapiens) (UniProt P17861); assay: ATG_Xbp1_CIS: Attagene CIS-FACTORIAL HepG2 Assay for human X-box Binding Protein 1 (XBP1) (AID 2282972); settings: HepG2 XBP1 cis-element reporter, Attagene multiplex; actives raise or lower the signal
Chain of X-box-binding protein 1 (Homo sapiens) (P17861 whole entry, looked up): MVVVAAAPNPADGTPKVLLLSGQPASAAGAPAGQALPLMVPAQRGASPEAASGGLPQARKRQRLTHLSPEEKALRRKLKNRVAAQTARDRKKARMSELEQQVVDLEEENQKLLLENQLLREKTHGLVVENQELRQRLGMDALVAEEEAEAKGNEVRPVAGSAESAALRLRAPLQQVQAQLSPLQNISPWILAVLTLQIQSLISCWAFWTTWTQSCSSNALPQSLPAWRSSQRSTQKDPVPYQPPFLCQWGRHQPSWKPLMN
How it was run: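 Changes in reporter transcript abundance, read by RT-PCR and capillary electrophoresis, reflect endogenous transcription factor activity. Transfected HepG2 cells received compound for 24 hours; DMSO defined baseline for bidirectional analysis.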

Measured: AC50

COc1ccc(C(c2ccc(OC)cc2)C(Cl)(Cl)Cl)cc1
inactive: [1] | [2] | [3] | [4] | [5] | [6] | [7] | [8]
active: [4] 4.94 µM and 16.3 µM and 11.9 µM | [6] 1.53 µM [middle of 4 runs]

COc1nc(C)nc(NC(=O)NS(=O)(=O)c2ccccc2CCC(F)(F)F)n1
inactive: [1] | [2] | [3] | [4] | [5] | [6] | [7] | [9] | [8]

O=C(Nc1ccccc1)Nc1ccnc(Cl)c1
inactive: [1] | [2] | [3] | [6] | [7] | [10] | [9] | [8]
active: [4] 50 µM

CO/C=C(/C(=O)OC)c1ccccc1Oc1cc(Oc2ccccc2C#N)ncn1
inactive: [1] | [2] | [3] | [5] | [6] | [7] | [10] | [9] | [8]

COc1nc(NC(C)C)nc(NC(C)C)n1
inactive: [1] | [2] | [3] | [4] | [6] | [7] | [8]

CCNc1nc(Cl)nc(NC(C)C)n1
inactive: [1] | [2] | [3] | [4] | [6] | [7] | [8]

N#Cc1cc(Br)c(O)c(Br)c1
inactive: [1] | [2] | [3] | [6] | [7] | [8]

CC(Oc1ccc(Cl)cc1Cl)C(=O)O (stereo unspecified)
inactive: [1] | [2] | [3] | [4] | [8]

CCON=C(CC)C1=C(O)CC(c2c(C)cc(C)cc2C)CC1=O (stereo unspecified)
inactive: [1] | [2] | [3] | [4] | [6] | [10]

CCOc1cc(Oc2ccc(C(F)(F)F)cc2Cl)ccc1[N+](=O)[O-]
active: [10] 13.1 µM
inactive: [1] | [2] | [3] | [5] | [6]

CC1=C(C(=O)Nc2ccccc2)SCCO1
inactive: [1] | [2] | [3] | [4] | [6] | [7] | [10]

CN(C)C(=S)SSC(=S)N(C)C
inactive: [1] | [2] | [3] | [4] | [6] | [9] | [8]

O=C(O)c1nc(Cl)ccc1Cl
inactive: [1] | [2] | [3] | [6] | [8]

C=CC1(C)OC(=O)N(c2cc(Cl)cc(Cl)c2)C1=O (stereo unspecified)
inactive: [1] | [2] | [3] | [4] | [6] | [8]

Cc1cc(Cl)ccc1OCC(=O)O
inactive: [1] | [2] | [3] | [4] | [5] | [6] | [9] | [8]

N#CC(CCc1ccc(Cl)cc1)(Cn1cncn1)c1ccccc1 (stereo unspecified)
inactive: [1] | [2] | [3] | [4] | [6] | [7] | [9] | [8]

CNC(=O)ON=CC(C)(C)SC
inactive: [1] | [2] | [3] | [6] | [7] | [10] | [8]

Fc1ccc(Oc2ccnc3cc(Cl)cc(Cl)c23)cc1
inactive: [1] | [2] | [3] | [4] | [5] | [6] | [8]

Cc1c(F)c(F)c(COC(=O)C2C(/C=C(\Cl)C(F)(F)F)C2(C)C)c(F)c1F (stereo unspecified)
inactive: [1] | [2] | [3] | [10]
active: [4] 18 µM | [6] 50 µM

Cc1ccc(-c2c(Cl)nc(C#N)n2S(=O)(=O)N(C)C)cc1
active: [4] 11.9 µM
inactive: [1] | [2] | [3] | [6] | [9]

CS/C(C)=N/OC(=O)N(C)SN(C)C(=O)O/N=C(\C)SC
inactive: [1] | [2] | [3] | [5] | [6] | [8]

COC(=O)C(C)Oc1ccc(Oc2ccc(Cl)cc2Cl)cc1 (stereo unspecified)
inactive: [1] | [2] | [3] | [4] | [5] | [7] | [8]

CC1COC(Cn2cncn2)(c2ccc(Oc3ccc(Cl)cc3)cc2Cl)O1 (stereo unspecified)
inactive: [1] | [2] | [6] | [7] | [10]
active: [3] 3.17 µM | [4] 3.17 µM

CC(C)Oc1cc(-n2nc(C(C)(C)C)oc2=O)c(Cl)cc1Cl
inactive: [1] | [2] | [3] | [5] | [6] | [9] | [8]
active: [4] 0.667 µM

COc1cnc(OC)n2nc(NS(=O)(=O)c3c(OCC(F)F)cccc3C(F)(F)F)nc12
inactive: [1] | [2] | [3] | [5] | [6] | [7] | [10] | [8]

COP(N)(=O)SC (stereo unspecified)
inactive: [1] | [2] | [3] | [4] | [5] | [6] | [8]

O=C(O)COc1nc(Cl)c(Cl)cc1Cl
inactive: [1] | [2] | [3] | [4] | [6]

CCNc1nc(Cl)nc(NCC)n1
inactive: [1] | [2] | [3] | [4] | [5] | [7] | [8]

C#CCOS(=O)OC1CCCCC1Oc1ccc(C(C)(C)C)cc1 (stereo unspecified)
inactive: [1] | [2] | [3] | [5] | [6]
